# Results reported in PubChem BioAssay AID1851 (National Center for Advancing Translational Sciences (NCATS), 2009).
# Where “and” joins values, the source holds several entries; their conditions need not be identical. Equal values may be shown once. The whole screen tested about 16,000 compounds, of which about 5,700 (36%) were called active. Inconclusive results (about 24%) are left out. This is one part of the list. Unmarked numbers belong to inactive results. Calls follow the shape of the dose curve; as a rule, active = well fitted curve in the direction sought with a large enough effect; inconclusive = small, poorly fitted or top-dose-only effect, or effect the other way; inactive = no such curve, though single readings can be large or run the other way.
# Molecular target: Cytochrome P450 1A2 (Homo sapiens) (UniProt P05177)
# Assay: Cytochrome panel assay with activity outcomes
# Settings: recombinant CYP, pro-luciferin dealkylation, luminescence, p450-cyp1a2; series mostly up to 57.1 µM; activity, negative = inhibition: at the top concentration
# % is scaled to controls: 0 for no effect and ±100 for the full control effect.
# Cytochrome P450 1A2 (Homo sapiens), sequence (P05177 whole entry, looked up): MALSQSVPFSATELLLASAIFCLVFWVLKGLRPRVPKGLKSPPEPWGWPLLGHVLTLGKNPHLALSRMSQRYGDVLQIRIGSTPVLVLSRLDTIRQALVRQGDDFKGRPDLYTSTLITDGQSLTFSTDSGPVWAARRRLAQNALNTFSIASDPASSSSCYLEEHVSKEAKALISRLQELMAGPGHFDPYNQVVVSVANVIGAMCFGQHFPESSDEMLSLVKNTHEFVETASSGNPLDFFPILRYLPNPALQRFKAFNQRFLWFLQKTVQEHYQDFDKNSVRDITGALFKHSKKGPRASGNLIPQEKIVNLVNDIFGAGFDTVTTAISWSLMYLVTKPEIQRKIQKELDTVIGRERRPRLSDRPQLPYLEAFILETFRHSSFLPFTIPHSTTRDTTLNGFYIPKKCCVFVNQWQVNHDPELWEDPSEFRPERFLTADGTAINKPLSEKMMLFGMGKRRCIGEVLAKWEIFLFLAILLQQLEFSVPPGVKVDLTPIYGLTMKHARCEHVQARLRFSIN
SMILES,"activity, negative = inhibition",AC50
COc1ccc2[nH]cc(CCNc3ncncc3-c3ccc(N(C)C)cc3)c2c1,,251 nM (active)
CC(=O)Nc1ccc(-c2nnc(SCC(=O)c3ccc4c(c3)Cc3ccccc3-4)n2C)cc1,,11200 nM (active)
CCCCC(=O)Nc1ccc(C)c(O)c1,,3550 nM (active)
CC[C@@]1(O)C(=O)OCc2c1cc1n(c2=O)Cc2cc3c(CN(C)C)c(O)ccc3nc2-1,-17.9% [at 2.29 µM],
c1csc(CNc2nc(-c3ccc4c(c3)OCO4)nc3ccccc23)c1,,794 nM (active)
CO[C@@H]1COC(=O)[C@H]2CCCN2C(=O)[C@@H](C)COC(=O)C/C=C\[C@H]1C,1.25% [at 11.4 µM],
CCc1c(C)nc2ccc(Br)cc2c1Cl,,316 nM (active)
COc1ccccc1/C=C/C(=O)c1c2c(c(C)[nH]c1=O)CCCC2,,12600 nM (active)
COCCNc1nc(-c2ccccc2CN(C)C)nc2ccccc12,,10000 nM (active)
Cc1ccc(SCCCn2cnc3ccccc3c2=O)cc1,,3160 nM (active)
COc1ccc(/C=C2\CCCC3C2=NN(C(=O)c2ccco2)C3c2ccc(OC)c(OC)c2)cc1OC (centres undefined),-17.7%,
Cc1nc(NCc2ccco2)c2c3c(sc2n1)CCC3,,2510 nM (active)
CCN1C(=O)[C@H]2[C@H]3[C@H](O)[C@H](O)C/C(=N/OCC[C@H]4C=C[C@H](OC(C)=O)[C@@H](COC(C)=O)O4)[C@@H]3CC[C@@H]2C1=O,-1.02% [at 11.4 µM],
Cc1ccc(S(=O)(=O)N[C@H]2COC(=O)CC=C[C@@H](C)[C@H]3C=C[C@H](O)[C@@H](COC(=O)CC=C[C@H]2C)O3)cc1,-8.39% [at 11.4 µM] and -5.02% [at 11.4 µM],
CCn1c(SCc2ccc(C)cc2)nnc1-c1nn(-c2ccccc2)ccc1=O,-16.3%,
COc1ccccc1N1CCN(CCCCNC(=O)c2ccc(-c3ccc(C(C)=O)cc3)cc2)CC1,,25100 nM (active)
CCN(CC)CC#CCC(C)(c1ccccc1)c1ccccc1,-22.5%,
NC([N-]/N=C/c1ccccn1)=[S]=[Fe].O=S(=O)(O)O,15.8% [at 2.29 µM],
O=C(Nc1cccc(F)c1)N1CCCC2(CCN(C(=O)c3cnccn3)CC2)C1,-22.5%,
O=C(NNC(=S)NCc1ccco1)c1ccc(Cl)s1,,22400 nM (active)
C=CCNC(=S)N/N=C/c1ccc(OCc2ccccc2)cc1,,14100 nM (active)
CCC(O)CNc1nc(-n2nc(C)cc2C)nc2sc3c(c12)CC(C)(C)OC3 (centres undefined),,14100 nM (active)
Cc1cc(Cl)ccc1Oc1ncc(-c2ccc(Cl)cc2)cn1,,794 nM (active)
CC(C)=CCC/C(C)=C/CO/N=C1/[C@H]2O[C@@H]2[C@@H](O)[C@H]2[C@H]1CCn1c(=O)n(-c3ccccc3)c(=O)n12,3.05% [at 11.4 µM],

SMILES,"activity, negative = inhibition",AC50
N=c1n(-c2ccccc2)c(O)cc(=O)n1-c1ccccc1,-4.91%,
O=C(CSc1nc2ccccc2o1)N1c2ccccc2Sc2ccc(Cl)cc21,,2240 nM (active)
O=C1CC(c2ccccc2)Cc2nc(N3CCc4ccccc4C3)ncc21 (centres undefined),,3550 nM (active)
CC(C)(C)c1nnc(NC(=O)NS(=O)(=O)c2ccccc2)s1,-30%,
O=C(Nc1ccc([N+](=O)[O-])cc1Cl)c1cc(Cl)ccc1O,,1260 nM (active)
CC(=O)c1cc(C#N)c(Oc2cccc(C(F)(F)F)c2)nc1C,,1120 nM (active)
COc1ccc(/C=N/NC(=O)c2cccc([N+](=O)[O-])c2)cc1OS(=O)(=O)c1ccc(C)cc1,-9.99%,
N=C(N)SCc1cccc2c(=O)cc(-c3ccccc3)oc12,,126 nM (active)
COc1ccccc1CNc1ncncc1-c1ccccc1C(F)(F)F,,15800 nM (active)
O=[N+]([O-])c1ccccc1N/N=C/c1c[nH]c2ccccc12,,5620 nM (active)
N=C(N)SCCc1ccncc1,-17.8% [at 2.29 µM],
CCn1c(SCC(=O)NC2CCCCC2)nc2c(c1=O)SC(C)C2 (centres undefined),,14100 nM (active)
Cc1cc2c(nc1C)CCCN2C[C@@H](O)CN1CCN(C)CC1,-2.48% [at 11.4 µM],
CC(C)(C)c1nnc(NC(=O)c2cc(-c3ccccc3)nc3ccccc23)s1,-27.9%,
Cc1ccc(CNC(=O)Cc2csc(Nc3nc(=S)[nH]c4ccccc34)n2)cc1,,3160 nM (active)
O=c1[nH]c(=O)n([C@@H]2C[C@H](O)[C@H](CO)O2)cc1I,10.8% [at 25.6 µM],
COc1cc(NC(=S)Nc2ccc(S(=O)(=O)N3CCOCC3)cc2)cc(OC)c1OC,,2510 nM (active)
Cn1c(-c2ccc(Br)cc2)cnc1NCc1cccnc1,,12600 nM (active)
CC[C@H]1C2=C3C(CC[C@H]4C(OCc5ccc(F)cc5C(F)(F)F)OC[C@](C)([C@@H]34)N(C(=O)OC(C)(C)C)C2)C2COC(=O)OCC21 (some centres undefined),-14.8%,
Clc1cccc(Oc2cnc3ccccc3n2)c1,,2510 nM (active)
CCCCNC(=O)NC1C(NC(=O)NCCCC)N(C)C(=O)N1C (centres undefined),5.97%,
O=S(=O)(c1ccccc1)N1CN2CN(C1)CN(S(=O)(=O)c1ccccc1)C2,-14.9% [at 11.4 µM],
N#CCCn1c(=O)c(-c2ccccc2)nc2cnc(OCc3ccccc3)nc21,,3160 nM (active)
CCCN[C@@H](C)C(=O)Nc1ccccc1C,-15.8%,

SMILES,"activity, negative = inhibition",AC50
CC1=CC=CN2CC(O)CN=C12 (centres undefined),11.4%,
CN(C)c1ccc(-c2nc3n(n2)C(c2cccnc2)C2=C(CC(C)(C)CC2=O)N3)cc1 (centres undefined),,3160 nM (active)
Cc1cc(C)cc(-n2c(C)cc(C=C(C#N)C#N)c2C)c1,-17.1%,
Cc1nc2ccccn2c1/C(O)=C1\C(=O)C(=O)N(CCCn2ccnc2)C1c1ccncc1 (centres undefined),-11.6%,
C#CCn1c(=O)c2c(ncn2C)n(C)c1=O,-16.2%,
Cc1cc([N+](=O)[O-])nn1CC(=O)NNC(=S)Nc1ccc(F)cc1,-10.3%,
Cc1cc(N2CCOCC2)ccc1/C=C1\SC(=O)N(C(C)C)C1=O,,14100 nM (active)
O=C(O)c1c2ccccc2cc2ccccc12,,200 nM (active)
O=C(N/N=C/c1ccc([N+](=O)[O-])s1)c1ccccc1Br,,15800 nM (active)
Cc1nn(C)cc1C(C(=O)NC1CCCCC1)N(C(=O)Cc1cccs1)c1ccc(C(C)C)cc1 (centres undefined),-7.11%,
CCCOc1ccc(C(=O)CCNc2ccc(C)c(Cl)c2)cc1,,891 nM (active)
CCc1nc(SCC(=O)c2ccc(Cl)s2)c2oc3ccccc3c2n1,,251 nM (active)
O=C(Nc1cc(C(F)(F)F)ccc1-n1cncn1)c1ccc(Br)cc1,,562 nM (active)
CCCNC(=O)OC[C@@H]1O[C@H](CCO/N=C\c2ccc(C(=O)N3[C@H](c4ccc(C)cc4)[C@@H](C)CC[C@H]3C(=O)OC)cc2)C=C[C@@H]1Oc1ccc(OC)cc1,-5.52% [at 11.4 µM],
Cc1ccc(C)c(-c2cc(C(=O)Nc3nccs3)c3ccccc3n2)c1,,891 nM (active)
Cc1ccc(-c2cc(C(=O)NN=C3CCCC3)c3ccccc3n2)cc1,,15800 nM (active)
CC(=O)N1CCC2(CC1)CCN(c1ccccn1)CC2,1.45%,
CCC(C)(C)n1nnnc1C(c1ccc(C)cc1)N1CCC(C)CC1 (centres undefined),-9.54%,
S=C(Nc1ccccc1)Nc1ccc(OCc2ccccc2)cc1,,5620 nM (active)
O=C1CCCC=C1[C@@H](O)CCOC(c1ccccc1)(c1ccccc1)c1ccccc1,-6.79% [at 11.4 µM],
Cc1ccc2nc(Nc3ccccc3O)nc(-c3ccccc3)c2c1,,1780 nM (active)
COc1ccc(C(=O)Nc2ccc(S(=O)(=O)N3CCOCC3)cc2)cc1OC,7.02%,
O=C(NNC(=O)c1ccncc1)c1ccncc1,-7.18% [at 11.4 µM],
Cc1n[nH]c(C)c1N=Nc1cc(Cl)ccc1Cl,,178 nM (active)

SMILES,"activity, negative = inhibition",AC50
Cc1ccc(C)n1CCN1CCN(CC(=O)Nc2cc(C(F)(F)F)ccc2Cl)CC1,,25100 nM (active)
COc1cccc(/C=N/Nc2nc(N3CCCC3)nc(N3CCCC3)n2)c1O,,2510 nM (active)
COC(=O)C/C=C\[C@@H](C)[C@@H](/C=N\O[C@@H](C)c1cn([C@H]2COC[C@H]2O)nn1)NS(=O)(=O)c1ccc(C)cc1,-5.92% [at 11.4 µM],
Cc1cccc(NC(=O)c2onc3c2CCCC3)c1C,,2240 nM (active)
COCCNc1nc(-c2ccccc2Cl)nc2ccccc12,,126 nM (active)
O=C(O)c1ccc(C(=O)c2ccccc2)c(C(=O)O)c1,3.14% [at 2.29 µM],
CCn1cc(C(=O)O)c(=O)c2cnc(N3CCNCC3)nc21,,inactive
CN(C)CCO[C@@H](c1ccc(Cl)cc1)c1ccccn1,-0.205% [at 25.6 µM],
CCN1/C(=C/c2ccc3cccc(C)c3[n+]2CC)Sc2ccccc21,,14100 nM (active)
O=C(O)c1cscc1Cc1cccs1,-18.8% [at 11.4 µM],
COc1ccc2[nH]cc(CCNc3nc(-c4ccc(C(=O)N(C)C)cc4)nc4ccccc34)c2c1,,15800 nM (active)
CNc1nc(-c2ccccc2CN(C)C)nc2ccccc12,,3160 nM (active)
COc1ccc2[nH]cc(CCNc3ccnc(-c4ccccc4Cl)n3)c2c1,,398 nM (active)
CC1Cc2ccccc2N1Cc1nc2cc(C(F)(F)F)ccc2c(=O)[nH]1 (centres undefined),,3550 nM (active)
Oc1ccc(Cl)cc1Cc1cc(Cl)cc(Cc2cc(Cl)ccc2O)c1O,-23.8% [at 2.29 µM],
O=C1Nc2ccccc2C1=Nc1ccc(S(=O)(=O)Nc2nccs2)cc1,-18.2% [at 11.4 µM],
O=S(Cc1ccccc1)CC(O)(c1ccccc1)c1ccccc1 (centres undefined),-15.5%,
O=C(O)CNC(=O)[C@@H](CS)Cc1ccccc1,-8.2%,
O=C(O)[C@H]1[C@H](C(=O)O)[C@H](C(=O)O)C[C@@H]1C(=O)O,-9.47% [at 11.4 µM],
C[N+](C)(C)c1ccc([C@H](N)C(=O)O)cc1,-19.7% [at 11.4 µM],
O=C(c1c(O)c2ccc(Cl)cc2[nH]c1=O)C1CC1,,79.4 nM (active)
Cc1cc(C(=O)C(=O)NC(C)C)c(C)n1-c1ccc([N+](=O)[O-])cc1,-16.5%,
